From the supplement of paper PMC4466140

Columns and labels:
Test in all cases: SPOT peptide array binding signal intensity (averaged, normalized) (arbitrary units (background-subtracted, floor 0; scale differs between SH3 domains)); higher = stronger binding of the SH3 domain to the peptide
AgAbp1 = target: AgAbp1
In short: (§1)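 Four yeast species supplied the SH3 domains, which were expressed as GST fusions in E. coli BL21(DE3) and purified on glutathione Sepharose. Incubation with cellulose membranes carrying synthetic 15-mer peptides, cysteines exchanged for serines, ran overnight at 4°C at 10 μg/ml in TBS-based blocking buffer. Binding signal is reported as normalized, background-subtracted spot intensity averaged over replicates, in arbitrary units not shared between domains.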

AgBbc1 = target: AgBbc1
In short: as §1

AgBem1-D1 = target: AgBem1-D1
In short: as §1

AgBzz1-D1 = target: AgBzz1-D1
In short: as §1

AgBzz1-D2 = target: AgBzz1-D2
In short: as §1

AgCyk3 = target: AgCyk3
In short: as §1

AgFus1 = target: AgFus1
In short: as §1

AgHof1 = target: AgHof1
In short: as §1

AgHse1 = target: AgHse1
In short: as §1

AgLsb1 = target: AgLsb1
In short: as §1

AgLsb4 = target: AgLsb4
In short: as §1

AgMyo5 = target: AgMyo5
In short: as §1

AgNbp2 = target: AgNbp2
In short: as §1

AgRvs167 = target: AgRvs167
In short: as §1

AgSho1 = target: AgSho1
In short: as §1

AgSla1-D1-D2 = target: AgSla1-D1-D2
In short: as §1

AgSla1-D3 = target: AgSla1-D3
In short: as §1

CaAbp1-D1 = target: CaAbp1-D1
In short: as §1

CaAbp1-D2 = target: CaAbp1-D2
In short: as §1

CaBbc1 = target: CaBbc1
In short: as §1

CaBem1-D1 = target: CaBem1-D1
In short: as §1

CaBzz1-D1 = target: CaBzz1-D1
In short: as §1

CaBzz1-D2 = target: CaBzz1-D2
In short: as §1

CaCyk3 = target: CaCyk3
In short: as §1

CaFus1 = target: CaFus1
In short: as §1

CaHof1 = target: CaHof1
In short: as §1

CaHse1 = target: CaHse1
In short: as §1

CaLsb1 = target: CaLsb1
In short: as §1

CaLsb4 = target: CaLsb4
In short: as §1

CaMyo5 = target: CaMyo5
In short: as §1

CaNbp2 = target: CaNbp2
In short: as §1

CaRvs167 = target: CaRvs167
In short: as §1

CaRvs167-3 = target: CaRvs167-3
In short: as §1

CaSho1 = target: CaSho1
In short: as §1

CaSla1-D1-D2 = target: CaSla1-D1-D2
In short: as §1

CaSla1-D3 = target: CaSla1-D3
In short: as §1

ScAbp1 = target: ScAbp1
In short: as §1

ScBbc1 = target: ScBbc1
In short: as §1

ScBem1-D1 = target: ScBem1-D1
In short: as §1

ScBzz1-D1 = target: ScBzz1-D1
In short: as §1

ScBzz1-D2 = target: ScBzz1-D2
In short: as §1

ScCyk3 = target: ScCyk3
In short: as §1

ScFus1 = target: ScFus1
In short: as §1

ScHof1 = target: ScHof1
In short: as §1

ScHse1 = target: ScHse1
In short: as §1

ScLsb1 = target: ScLsb1
In short: as §1

ScLsb2 = target: ScLsb2
In short: as §1

ScLsb3 = target: ScLsb3
In short: as §1

ScLsb4 = target: ScLsb4
In short: as §1

ScMyo3 = target: ScMyo3
In short: as §1

ScMyo5 = target: ScMyo5
In short: as §1

ScNbp2 = target: ScNbp2
In short: as §1

ScPex13 = target: ScPex13
In short: as §1

ScRvs167 = target: ScRvs167
In short: as §1

ScSho1 = target: ScSho1
In short: as §1

ScSla1-D1-D2 = target: ScSla1-D1-D2
In short: as §1

ScSla1-D3 = target: ScSla1-D3
In short: as §1

SpAbp1-D1 = target: SpAbp1-D1
In short: as §1

SpBbc1 = target: SpBbc1
In short: as §1

SpBzz1-D1 = target: SpBzz1-D1
In short: as §1

SpBzz1-D2 = target: SpBzz1-D2
In short: as §1

SpCyk3 = target: SpCyk3
In short: as §1

SpHof1 = target: SpHof1
In short: as §1

SpHof1-2 = target: SpHof1-2
In short: as §1

SpHof1-3 = target: SpHof1-3
In short: as §1

SpHse1 = target: SpHse1
In short: as §1

SpLsb1 = target: SpLsb1
In short: as §1

SpLsb4 = target: SpLsb4
In short: as §1

SpMyo1 = target: SpMyo1
In short: as §1

SpNbp2 = target: SpNbp2
In short: as §1

SpPex13 = target: SpPex13
In short: as §1

SpRvs167 = target: SpRvs167
In short: as §1

SpSla1-D1-D2 = target: SpSla1-D1-D2
In short: as §1

SpSla1-D3 = target: SpSla1-D3
In short: as §1

Measured: SPOT peptide array binding signal intensity

B1: unnamed (peptide)
chain: ATNVPVAPPPPPASL
6.5: CaRvs167-3
125: SpBzz1-D1
4: CaCyk3
18: CaNbp2
2: AgCyk3 | ScBzz1-D2 | ScLsb4
0.5: CaHse1
1: AgBzz1-D1 | CaHof1 | ScAbp1 | ScCyk3
0.25: CaBzz1-D2 | ScLsb1
1430: ScMyo3
23: CaBzz1-D1
8.75: SpHse1
3: AgHof1
≤ 0: AgAbp1 | AgBem1-D1 | AgBzz1-D2 | AgFus1 | AgLsb1 | AgLsb4 | AgNbp2 | AgRvs167 | AgSho1 | AgSla1-D3 | CaAbp1-D1 | CaAbp1-D2 | CaBbc1 | CaBem1-D1 | CaFus1 | CaLsb1 | CaLsb4 | CaRvs167 | CaSho1 | CaSla1-D1-D2 | CaSla1-D3 | ScBem1-D1 | ScBzz1-D1 | ScFus1 | ScHof1 | ScHse1 | ScLsb2 | ScLsb3 | ScNbp2 | ScPex13 | ScRvs167 | ScSho1 | ScSla1-D1-D2 | SpAbp1-D1 | SpBbc1 | SpBzz1-D2 | SpCyk3 | SpHof1 | SpHof1-2 | SpHof1-3 | SpLsb1 | SpLsb4 | SpPex13 | SpRvs167 | SpSla1-D1-D2 | SpSla1-D3
13.8: CaMyo5
2.25: ScBbc1 | ScSla1-D3
2.75: AgBbc1
468: AgMyo5
161: ScMyo5
339: SpMyo1
4.5: AgSla1-D1-D2
27.5: SpNbp2
27: AgHse1
